# RecA splice inh – Mtb RecA intein splicing inhibitors, primary screen, biochemical, fluorescence, HTS; Protein RecA (Mycobacterium tuberculosis (strain ATCC 25618 / H37Rv)), P9WHJ3; cell-free RecA intein splicing; inhibition, % (concentration not given with the values); 290,000 tested, 0.75% active; in the data active means inhibition above about 30%;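 further: 0% = vehicle wells and 100% = reference inhibitor control wells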
# Target sequence (P9WHJ3 whole entry, looked up, canonical isoform): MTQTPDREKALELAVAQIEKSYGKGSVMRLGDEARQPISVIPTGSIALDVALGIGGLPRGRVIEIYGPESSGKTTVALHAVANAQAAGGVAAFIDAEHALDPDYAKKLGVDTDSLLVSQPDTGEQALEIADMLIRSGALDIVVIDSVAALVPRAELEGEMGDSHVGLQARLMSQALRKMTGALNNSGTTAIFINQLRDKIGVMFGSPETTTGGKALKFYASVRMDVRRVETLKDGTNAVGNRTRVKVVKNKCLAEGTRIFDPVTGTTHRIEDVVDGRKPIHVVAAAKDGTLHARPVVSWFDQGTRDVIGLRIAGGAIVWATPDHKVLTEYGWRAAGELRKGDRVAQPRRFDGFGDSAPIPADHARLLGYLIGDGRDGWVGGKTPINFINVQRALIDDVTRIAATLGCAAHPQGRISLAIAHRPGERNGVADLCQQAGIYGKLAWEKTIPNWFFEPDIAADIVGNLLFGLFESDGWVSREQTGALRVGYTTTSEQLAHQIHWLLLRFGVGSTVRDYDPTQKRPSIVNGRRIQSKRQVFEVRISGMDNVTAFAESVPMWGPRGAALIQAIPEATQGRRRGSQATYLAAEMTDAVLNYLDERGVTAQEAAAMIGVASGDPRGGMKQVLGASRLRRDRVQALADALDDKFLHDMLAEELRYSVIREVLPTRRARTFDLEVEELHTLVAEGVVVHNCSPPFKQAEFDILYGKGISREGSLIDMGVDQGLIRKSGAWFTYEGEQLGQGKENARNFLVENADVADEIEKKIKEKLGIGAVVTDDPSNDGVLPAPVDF
# Mtb hypoxia inh – PubChem AID 1159583. 300,000 tested, 0.1% active. M. tuberculosis hypoxia-regulated fluorescent reporter, fluorescence. fluorescence inhibition, % (no concentration beside the values); in the data active means fluorescence inhibition mostly above about 23%, no sharp cut-off; inactive means mostly below about 17%
# PrP UTR inh – inhibition of PrP 5' UTR reporter expression | AID 488862, 2010 | inhibition, % (no concentration beside the values) | cell-based PrP 5' UTR mRNA reporter, plate reader | 340,000 tested, 0.35% active; in the data active means inhibition above about 52%; further: 0 = median of the neutral control wells
# SARS 3CLpro inh – SARS-CoV 3CLpro protease inhibitors, primary screen, biochemical, quenched FRET; 290,000 tested, 0.14% active; inhibition, % at 6 µM; recombinant SARS-CoV 3CLpro, quenched FRET peptide cleavage; in the data active means inhibition above about 12%
# BJeLR viability – MLPCN primary cell-based screen for lethality selective to Ras in HRASV12 cells | BJeLR (HRASV12) viability, CellTiter-Glo ATP luminescence, 48 h | 300,000 tested, 0.17% active | inhibition, % (test concentration not listed); in the data active means inhibition above about 50%
# PrPC surface inh – inhibitors of human cell surface prion protein PrPC, primary screen, cell-based, TR-FRET | Major prion protein (Homo sapiens), P04156 | TR-FRET read-out | inhibition, % at 13.8 µM | 370,000 tested, 0.43% active | AID 720596, 2013; in the data active means inhibition above about 24%; further: 0% = median of the test wells and 100% = reference compound wells
# An asterisk follows results filed as active; . = no result given; ! = not confirmed by another sample. Shown are actives, neighbours in structure and some others; about 1.4% of the full set was active somewhere.
SMILES,RecA splice inh,Mtb hypoxia inh,PrP UTR inh,SARS 3CLpro inh,BJeLR viability,PrPC surface inh
C/C(=C/CCC(C)[C@H]1CC[C@@]2(C)C3=C(CC[C@]12C)[C@@]1(C)CCC(=O)C(C)(C)[C@@H]1CC3)C(=O)O (stereo not given in full),42*,.,-5,-7,-1,-2
COc1cc(/C=C/c2cc[n+](C)cc2)ccc1OCC(=O)Nc1ccc(Cl)c(Cl)c1,40*,16,-4,-20,5,-28
CCN(C[C@H]1N[C@@](Cc2ccccc2)(C(=O)OC)[C@H]2C(=O)N(Cc3ccccc3)C(=O)[C@@H]12)S(=O)(=O)c1ccc(C(C)(C)C)cc1,.,-10,-10,.,.,-1
COc1cc(C=NNc2nc(C)cc(C)n2)cc(OC)c1OC,.,3,.,.,.,.
O=Nc1c(O)c2ccccc2c2ccccc12,41*,11,-65,.,2,-23
O=C(Cc1ccc(-c2ccccc2)cc1)NCc1ccccc1,-3,-4,24,5,64*,6
Cc1ccc(C)c(NS(=O)(=O)c2ccc(-c3cnc(C4CC4)o3)cc2)c1,12,2,13,2,52*,9
CC1CN(C(C)CO)C(=O)c2cccc(NS(=O)(=O)c3ccc(F)cc3)c2OC1CN(C)S(=O)(=O)c1cn(C)cn1 (stereo not given),.,3,.,.,.,.
CC(=O)c1ccccc1OCCOCCOCCOc1ccccc1C(C)=O,-2,4,7,1,55*,-3
O=C(O)Cn1cc(/C=C/[N+](=O)[O-])c2ccccc21,2,6,-18,-1,-1,4
Cc1ccc(C)c(-c2ccc(=O)n(Cc3ccc(F)cc3Cl)n2)c1,22,7,-33,3,-1,-6
CSc1nc(N)nc(-c2cccs2)c1C#N,1,.,17,8,-5,19
COC(=O)c1ccc2c(c1O)C(=O)c1ccccc1C2=O,44*,10,-24,-1,-3,-7
COC(=O)C1=NN(c2ccccc2)C2(SC(=Cc3ccccc3)C(=O)N2c2ccccc2)S1 (stereo not given),.,9,.,.,.,.
Clc1ccc(-c2csc(NN=Cc3ccco3)n2)cc1,.,-4,.,.,.,.
Nc1ncnc(N)c1N=Nc1ccccc1,2,-4,-15,-1,15,-21
CC(C)(C)n1nnnc1C(c1cccs1)N(Cc1cccnc1)Cc1ccccc1Cl (stereo not given),35*,3,-4,-1,0,1
CCc1ccc(/C=N/NC(=O)c2cc(-c3ccncc3)nc3ccccc23)s1,4,.,-29,8,14,4
CCCCOC(=O)CSCC(=O)N1N=C(c2cccs2)CC1c1ccc(F)cc1 (stereo not given),23,1,-6,2,2,-6
O=C(OCn1ncc(Br)c(Br)c1=O)c1c(F)cccc1F,53*,.,.,-5,-33,.
CNC(=O)N(O)C1N(N=Cc2c(F)cccc2Cl)C(=S)SC1(C)C (stereo not given),.,-2,.,.,.,.
CC(NC(=O)c1ccc(Cl)c(Cl)c1)c1ccc(-c2ccccc2)cc1 (stereo not given),-1,12,-6,-2,0,4
COc1ccccc1-c1c(C)oc2cc(OC(=O)c3ccco3)ccc2c1=O,31*,6,-39,-1,14,6
CC1OC(OC2C(Oc3cc(O)c4c(c3)OC(c3ccc(O)cc3)CC4=O)OC(CO)C(O)C2O)C(O)C(O)C1O (stereo not given),.,85*!,.,.,.,.
C=CCN1C=C2C(=O)C(C)(OC(=O)c3cnc4ccccc4n3)C(=O)C=C2C=C1C=CCOC (stereo not given),.,3,.,.,.,.
SMILES,RecA splice inh,Mtb hypoxia inh,PrP UTR inh,SARS 3CLpro inh,BJeLR viability,PrPC surface inh
CC1CCN(Cc2c(C(=O)NN=Cc3cccc(C(F)(F)F)c3)nnn2-c2nonc2N)CC1,.,0,.,.,.,.
S=c1[nH]nc(-c2ccccc2Cl)n1N=C/C=C/c1ccco1,.,5,.,.,.,.
CC(=NNC(=O)c1ccccc1C)c1ccc(NC(=O)c2cccs2)cc1,.,1,.,.,.,.
CCN(CC)C(=O)CSc1nnc2nnc3cc(Cl)ccc3n12,42*,.,-27,3,-3,-62
O=C(Sc1cccc2cccnc12)c1ccc(F)cc1,.,.,.,0,.,28*
COC(=O)Nc1nn(-c2ccc(C)cc2)c(=O)c(C#N)c1C,19,20,-10,4,-9,-56
CCOC(=O)/C=C/C(=O)Nc1ccc(S(=O)(=O)Nc2c(C)cc(C)cc2C)cc1,0,1,-22,1,4,4
Cc1ccc(S(=O)(=O)N[C@@H](CCCCN)C(=O)CCl)cc1,50*,.,20,.,10,-7
COc1cc(/C=C2/C(=O)N(c3ccc(Br)cc3)N=C2C)cc(OC)c1OC,63*,7,-16,-1,25,.
COC(=O)/C(=C1/Oc2ccc(C(C)(C)C)cc2S1)C(F)(F)F,.,-5,-57,-2,1,4
O=C(CN(c1cccc(Br)c1)S(=O)(=O)c1ccccc1)N/N=C/c1cc([N+](=O)[O-])ccc1O,33*,.,-9,.,-4,12
CCCCCc1cc(=O)oc2c(C(CCN3CCCCC3)c3ccc(OC)cc3)c(OC)cc(OC)c12 (stereo not given),23,.,-9,.,1,-11
Cc1cc(C)n2nc(N)c(N=Nc3ccccc3)c2n1,3,84*,-73,-2,-10,-17
Cc1ccc([N+](=O)[O-])cc1S(=O)(=O)N(C(=O)c1ccncc1)c1ccc2oc3c(c2c1)CCCC3,43*,-1,-6,6,9,-4
COc1ccc(C2C(C#N)=C(N)Oc3n[nH]c(C)c32)cc1Cn1nc(C)c([N+](=O)[O-])c1C (stereo not given),84*,.,-1,-8,5,4
C(=N\Nc1nc2ccccc2[nH]1)/c1ccc2ncccc2c1,1,.,-17,-10,88*,-21
O=[N+]([O-])c1c(Nc2ccccc2O)ccc2nonc12,0,20,-8,-1,-12,-48
C=C(C)C1CCC(C)=C1CC(C)(C)C=Nn1cnnc1 (stereo not given),.,-5,.,.,.,.
CCOC(=O)Cc1c(C)c2c(C)nn(-c3ccccc3)c2oc1=O,5,7,-16,-2,-6,4
CCOC(=O)c1nnc(-c2ccccc2)nc1Oc1ccccc1Cl,45*,.,-5,-5,3,1
Brc1ccc(OCc2nnc3n2CCC3)cc1,1,36*,-19,0,5,-3
Cc1nn(-c2ccc(N3CCOCC3)nn2)c(C)c1CCC(=O)N1CCN(C)CC1,-1,75*,-23,1,-9,1
CC1=NN(c2ccc(C)cc2C)C(=O)C1C(c1ccccc1O)C1C(=O)N(c2ccc(C)cc2C)N=C1C (stereo not given),78*,5,-5,-1,5,5
O=C(c1ccc([N+](=O)[O-])o1)N1CCc2ccccc2C1,4,47*,-8,-3,1,-24
NNc1ccc2c(C(F)(F)F)cc(C(F)(F)F)nc2n1,-8,12,-23,1,14,-5
CC(C)OP(=O)(OC(C)C)C(C=O)=NNc1ccc([N+](=O)[O-])cc1,.,2,.,.,.,.
